# Laboratory results reported in PubChem BioAssay (NCI).
# The panel holds about 83,000 compounds, 20% with a hit somewhere; the sample as a whole holds those more often.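 Interpretation: 100, growth as untreated; towards 0, rising growth inhibition; 0, no net growth; 0 to -100, cell death. Compounds scoring below 10 were considered active.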 Unmarked numbers belong to inactive results. The source made the active and inactive calls.
# Key:
# Test in all cases: NCI-60 one-dose screen, 48 h (100 = growth as untreated, 0 = no growth, -100 = all killed)
# Details in all cases: 10 µM unless noted
# SR leukemia = system: SR leukemia
# RPMI-8226 leukemia = system: RPMI-8226 leukemia
# OVCAR-8 ovarian = system: OVCAR-8 ovarian
# OVCAR-5 ovarian = system: OVCAR-5 ovarian
# OVCAR-4 ovarian = system: OVCAR-4 ovarian
# SK-OV-3 ovarian = system: SK-OV-3 ovarian
# IGROV1 ovarian = system: IGROV1 ovarian
# OVCAR-3 ovarian = system: OVCAR-3 ovarian
# HS 578T breast = system: HS 578T breast
# NCI/ADR-RES ovarian = system: NCI/ADR-RES ovarian
# T-47D breast = system: T-47D breast
# BT-549 breast = system: BT-549 breast
# MDA-MB-435 melanoma = system: MDA-MB-435 melanoma
# SW-620 colon = system: SW-620 colon
# MCF7 breast = system: MCF7 breast
# HCT-116 colon = system: HCT-116 colon
# KM12 colon = system: KM12 colon
# HCC-2998 colon = system: HCC-2998 colon
SMILES,growth (SR leukemia),growth (RPMI-8226 leukemia),growth (OVCAR-8 ovarian),growth (OVCAR-5 ovarian),growth (OVCAR-4 ovarian),growth (SK-OV-3 ovarian),growth (IGROV1 ovarian),growth (OVCAR-3 ovarian),growth (HS 578T breast),growth (NCI/ADR-RES ovarian),growth (T-47D breast),growth (BT-549 breast),growth (MDA-MB-435 melanoma),growth (SW-620 colon),growth (MCF7 breast),growth (HCT-116 colon),growth (KM12 colon),growth (HCC-2998 colon)
Cc1ccc(S(=O)(=O)Oc2ccc3sc4cccc(NCCN(C)C)c4c(=O)c3c2)cc1,-19.4% (active),-48.2% (active),-67.3% (active),-92.4% (active),-69.8% (active),-93.2% (active),-79.6% (active),-95.4% (active),-58.3% (active),-90.7% (active),-69.8% (active),-88.6% (active),-96.3% (active),-92.4% (active),-86.7% (active),-82.9% (active),-85% (active),–
Cc1cccc(-c2nc(Nc3ccc4ncsc4c3)c3ccccc3n2)n1,69.2%,30.6%,53.4%,97.7%,30.7%,113%,16.6%,10.1%,116%,86.9%,34.6%,87.9%,60.4%,79.8%,9.7% (active),–,63.1%,116%
C#COc1cccc(Nc2ncnc3cc(NC(=O)[C@@H](C)Cl)ccc23)c1,1.44% [6.25 µM] (active),-6.79% [6.25 µM] (active),11.9% [6.25 µM],25% [6.25 µM],52.8% [6.25 µM],-5.9% [6.25 µM] (active),8.48% [6.25 µM] (active),-6.96% [6.25 µM] (active),17.4% [6.25 µM],6.35% [6.25 µM] (active),-1.06% [6.25 µM] (active),22.2% [6.25 µM],-58.4% [6.25 µM] (active),20.4% [6.25 µM],11.6% [6.25 µM],–,14.8% [6.25 µM],15.2% [6.25 µM]
O=C(/C=C/C12c3ccccc3C(c3ccccc31)C1C(=O)NC(=O)C12)c1ccc(Br)cc1 (stereo unspecified),14.4%,-10.7% (active),19.6%,59.6%,63.9%,72.5%,48%,13%,45.2%,45.1%,36.8%,46.1%,18.5%,15.3%,10.1%,26.6%,55.5%,–
C#CCNC(=O)[C@]1(C)CCC[C@@]2(C)[C@H]1CC=C1C=C(C(C)C)CC[C@@H]12,105%,103%,113%,113%,101%,104%,99.3%,106%,106%,104%,85.2%,100%,104%,109%,85.6%,107%,100%,–
CC(C)(C)c1cc(Cl)c(O)c(CNCCO)c1,103%,113%,110%,112%,104%,110%,117%,111%,82.7%,109%,98.7%,109%,101%,86.4%,96.3%,99.1%,111%,–
O=C(/C=C/c1ccc(Oc2ccc(Br)cc2)cc1)c1ccc(Br)cc1,85.7%,83.5%,94.7%,110%,95%,108%,99%,102%,102%,98.1%,92.3%,110%,93%,93.7%,73%,–,95.7%,95.5%
CCCCCCCC/C=C\CCCCCCCCOc1ccc(CC(=O)NCC[N+]2(C)CCOCC2)cc1,71.7%,66.6%,73%,29.5%,97.3%,98.8%,5.35% (active),98.1%,72.5%,104%,84.2%,78.1%,89.1%,81.2%,81.7%,73.8%,51.3%,–
N#Cc1c(-c2ccccc2)nc(SCC(O)CN2CCOCC2)nc1N1CCOCC1 (stereo unspecified),85.1%,105%,33.4%,61.2%,68.6%,41.1%,-29.5% (active),35.4%,6.19% (active),–,26%,29.5%,53%,78.6%,4.99% (active),57.5%,69.1%,72.9%
CCOC(=O)c1c(C)nc2ccccc2c1/C=C/c1ccccc1,60.3%,42.2%,53.8%,97%,65%,91.5%,75%,79.6%,94.8%,24.8%,25.7%,61.7%,70.2%,91.1%,65.5%,–,71.8%,87.2%
COc1cccc(CNc2c3ccccc3nc3ccccc23)c1,8.36% (active),16.7%,31.9%,45.9%,43.6%,54.7%,28.3%,54.8%,55.6%,37.5%,45.9%,68.7%,43%,25.5%,14.6%,–,35.9%,–
